Laboratory results reported in PubChem BioAssay.
Where “and” joins values, the source holds several entries; their conditions need not be identical. Equal entries are not always repeated. Inconclusive results are not listed. Calls of active or inactive are those of the source.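 The calls were made as follows, unless noted: active = response below a set limit, under 55% cells CD8-positive and vesicle-bound, and CD8 cells' 90th-percentile brightness under 279; inactive = the rest.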

Tests used:
[1] = yeast TOR pathway RPL19A-GFP modulators, primary screen, cell-based, S. cerevisiae, multiplex flow cytometry (AID 1862; in the data active = percent of DMSO control GFP below about 86%;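 also: lower values mimic rapamycin by blocking the RPL19A rise seen in DMSO cells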); details: S. cerevisiae RPL19A-GFP strain, flow cytometry fluorescence, 3 h; at 10 µM; stronger effect = lower value
[2] = modulators of MEP2-GFP levels in yeast, primary screen, S. cerevisiae, multiplex flow cytometry (AID 1867;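 active = GFP response, as percent of the DMSO control, above the screen-wide mean plus 3 SD, about 139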;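 also: median GFP channel fluorescence of barcode-gated MEP2-GFP cells measured by flow cytometry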); details: S. cerevisiae MEP2-GFP strain, 3 h, at 10 µM, stronger effect = higher value, 100% means same as DMSO wells
[3] = modulators of CIT2-GFP expression in yeast, primary screen, S. cerevisiae, GFP fusion, multiplex flow cytometry (AID 1870;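 active = percent response above a set limit, the screen-wide mean plus 3 SD, cut at about 130% in these data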;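 also: barcoded CIT2-GFP strain pooled with four other GFP strains with rapamycin as positive control; median GFP fluorescence per well over plate mean of DMSO wells so 100% = DMSO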); details: 3 h, at 10 µM, stronger effect = higher value
[4] = modulators of LAP4-GFP expression in yeast, primary screen, S. cerevisiae, multiplex flow cytometry (AID 1873;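 active = GFP signal, as percent of the solvent control, above the screen mean plus 3 SD, about 149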); details: 3 h, at 10 µM, stronger effect = higher value
[5] = modulators of AGP1-GFP expression in yeast TOR pathway, primary screen, cell-based, multiplex flow cytometry, S. cerevisiae (AID 1887;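 active = GFP signal above the screen-wide mean plus 3 SD, that is over about 124.5% of the solvent control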;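 also: AGP1-GFP fusion strain of S. cerevisiae within a five-strain barcoded multiplex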); details: 3 h, at 10 µM, stronger effect = higher value
[6] = inhibitors of CD8+ T cell-vesicle binding, pilot screen, LFA-1/ICAM-1 modulator project, MLPCN validation set, flow cytometry (AID 2523); details: 2C mouse CD8+ T cells, at 7 µM, stronger effect = lower value; double positive events: measured here: CD8+/vesicle+ event percentage;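 as to vesicle binding response: mean PE anti-B7-1 fluorescence of CD8+ cells relative to row control; 100% = QL9-loaded vesicles with DMSO vehicle in the same plate row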
[7] = biological target: Integrin beta-1 (Homo sapiens) + Integrin alpha-4 (Homo sapiens) (UniProt P13612+P05556); assay: inhibition of HUTS-21 binding to VLA-4, pilot screen, VLA-4 allosteric modulator project, U937 cells, HUTS-21 mAb, flow cytometry, validation set (AID 2674;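 active = inhibition above 50%, about 3 SD of the validation set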;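 also: antibody binding induced by the VLA-4 ligand LDV present at three times its Kd; 0% = LDV ligand with antibody and no compound and 100% = antibody without LDV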); details: HUTS-21 LIBS mAb binding, at 6.7 µM, stronger effect = higher value, binding induced by LDV ligand
[8] = superoxide lowering in aged yeast cells, pilot screen, validation compound set (AID 2706;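 active = superoxide response below 65% of plate, a cut near 3 SD across the whole screen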;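 also: yeast exposed to compound for one week at 30 degrees C before staining; 100% = mean of all compound wells on the same plate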); details: S. cerevisiae aging, superoxide DHE fluorescence; at 10 µM; stronger effect = lower value
[9] = biological target: Beta-adrenergic receptor kinase 1 (Homo sapiens) (UniProt P25098); assay: GRK2 binders displacing RNA aptamer, biochemical, validation, human GRK2, bead flow cytometry (AID 488806;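 active = aptamer binding inhibition above 30%, about 3 SD of noise from non-fluorescent compounds; inactive = inhibition at or below 30%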); details: bead-bound GRK2, FAM-aptamer displacement, at 10 µM, stronger effect = higher value
[10] = biological target: Beta-2 adrenergic receptor (Homo sapiens) (UniProt P07550); assay: beta2AR agonists driving receptor internalization, pilot screen, cell-based, FAP fluorogen, flow cytometry, validation set (AID 504459;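 active = percent response above 42, roughly 3 SD of non-fluorescent test compounds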;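 also: agonist-driven loss of surface beta2AR via internalization measured by FAP dye flow cytometry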); details: Am2.2-beta2AR cells, FAP surface receptor flow cytometry; at 10 µM; stronger effect = higher value
[11] = biological target: AP-2 complex subunit beta (Homo sapiens) (UniProt P63010); assay: inhibitors of arrestin peptide binding to AP2, pilot screen, biochemical, validation set, GST-AP2 beads, flow cytometry (AID 504541;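 active = inhibition above 54%, about 3 SD of non-fluorescent compounds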;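 also: AP2 carries R879A mutation and is captured from E. coli lysate; bead-bound FITC arrestin peptide fluorescence measuring arrestin peptide binding to AP2; 0% = DMSO wells and 100% = excess unlabeled arrestin peptide control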); details: FITC arrestin peptide, at 10 µM, stronger effect = higher value, AP2 beta2 appendage fragment, R879A mutant
[12] = yeast V-ATPase proton transport modulators, S. cerevisiae, pHLuorin, HTS validation (AID 504600; in the data active = response above about 15%;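 also: plate controls were DMSO for no effect and reference compound for full effect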); details: S. cerevisiae pHLuorin cytosolic pH, at 10 µM, stronger effect = higher value
[13] = test system: anti-desmoglein-3 scFv antibody binding to human DSG3; assay: inhibitors of anti-DSG3 scFv binding to DSG3, pilot screen, biochemical, validation compound set, bead-based, flow cytometry (AID 588368;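 active = binding below the plate cutoff, the plate median minus 3 SD, with a reading above zero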;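 also: signal is the median channel fluorescence of bead-bound GFP antibody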); details: Protein G beads, DSG3-Fc, scFv-GFP binding, at 10 µM, stronger effect = lower value
[14] = inhibitors of fungal efflux pumps CDR1, CDR2, MDR1, pilot screen, validation compound set, multiplex, phenotypic (AID 588506;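 active = efflux inhibition above 0.42, the validation set average plus 4 SD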;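 also: Nile Red retained in cells so higher fluorescence means more efflux inhibition; 0 = negative control wells and 1 = enniatin B 25 µM full block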); details: S. cerevisiae pump-expressing triplex, Nile Red efflux flow cytometry; at 10 µM; stronger effect = higher value; the pumps come from Candida albicans
[15] = biological target: ATP-binding cassette sub-family B member 6 (Homo sapiens) (UniProt Q9NP58); assay: ABCB6 transporter inhibitors, pilot screen, K562-ABCB6 cells, flow cytometry, validation set (AID 588550;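 active = inhibition above the screen-wide mean plus 3 SD, about 51%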;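 also: 0% = DMSO wells and 100% = benzethonium chloride 70 µM positive control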); details: K562-ABCB6 porphyrin accumulation, 1 h, at 10 µM, stronger effect = higher value
[16] = promoters of myeloid differentiation in arrested cells, primary screen, cell-based, GFP/MAC1 double positive, flow cytometry, validation set (AID 588685;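 active = differentiation response of at least 50%, scaled between solvent and reference control, from cells with both markers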;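 also: compound exposure lasts four days before antibody staining and flow analysis; 0% = DMSO wells and 100% = 5 µM fulvestrant positive control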); details: ER-HoxA9 marrow cells, stronger effect = higher value, normalized: vehicle 0, fulvestrant 100

Chain of ATP-binding cassette sub-family B member 6 (Homo sapiens) (Q9NP58 whole entry, looked up): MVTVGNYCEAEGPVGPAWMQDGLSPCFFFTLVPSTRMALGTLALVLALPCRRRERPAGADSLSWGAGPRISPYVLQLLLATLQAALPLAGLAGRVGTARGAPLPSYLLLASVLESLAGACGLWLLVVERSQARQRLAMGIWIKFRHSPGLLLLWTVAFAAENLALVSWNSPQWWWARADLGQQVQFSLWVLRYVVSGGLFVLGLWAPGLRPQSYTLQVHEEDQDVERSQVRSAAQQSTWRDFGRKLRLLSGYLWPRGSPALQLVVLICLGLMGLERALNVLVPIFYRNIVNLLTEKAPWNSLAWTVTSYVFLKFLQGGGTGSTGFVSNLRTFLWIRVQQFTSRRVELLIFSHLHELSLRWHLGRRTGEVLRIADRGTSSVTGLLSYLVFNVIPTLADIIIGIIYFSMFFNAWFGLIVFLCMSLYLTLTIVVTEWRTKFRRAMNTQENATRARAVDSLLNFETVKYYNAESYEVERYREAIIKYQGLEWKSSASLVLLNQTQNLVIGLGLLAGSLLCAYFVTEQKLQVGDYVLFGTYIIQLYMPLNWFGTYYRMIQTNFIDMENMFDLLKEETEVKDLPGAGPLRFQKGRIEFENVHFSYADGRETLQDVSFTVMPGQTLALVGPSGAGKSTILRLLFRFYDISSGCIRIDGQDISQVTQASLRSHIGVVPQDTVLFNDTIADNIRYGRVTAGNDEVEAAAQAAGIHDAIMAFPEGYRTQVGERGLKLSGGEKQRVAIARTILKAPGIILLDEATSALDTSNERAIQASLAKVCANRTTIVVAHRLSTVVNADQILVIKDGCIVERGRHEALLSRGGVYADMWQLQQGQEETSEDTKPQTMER
Chain of Beta-adrenergic receptor kinase 1 (Homo sapiens) (P25098 whole entry, looked up): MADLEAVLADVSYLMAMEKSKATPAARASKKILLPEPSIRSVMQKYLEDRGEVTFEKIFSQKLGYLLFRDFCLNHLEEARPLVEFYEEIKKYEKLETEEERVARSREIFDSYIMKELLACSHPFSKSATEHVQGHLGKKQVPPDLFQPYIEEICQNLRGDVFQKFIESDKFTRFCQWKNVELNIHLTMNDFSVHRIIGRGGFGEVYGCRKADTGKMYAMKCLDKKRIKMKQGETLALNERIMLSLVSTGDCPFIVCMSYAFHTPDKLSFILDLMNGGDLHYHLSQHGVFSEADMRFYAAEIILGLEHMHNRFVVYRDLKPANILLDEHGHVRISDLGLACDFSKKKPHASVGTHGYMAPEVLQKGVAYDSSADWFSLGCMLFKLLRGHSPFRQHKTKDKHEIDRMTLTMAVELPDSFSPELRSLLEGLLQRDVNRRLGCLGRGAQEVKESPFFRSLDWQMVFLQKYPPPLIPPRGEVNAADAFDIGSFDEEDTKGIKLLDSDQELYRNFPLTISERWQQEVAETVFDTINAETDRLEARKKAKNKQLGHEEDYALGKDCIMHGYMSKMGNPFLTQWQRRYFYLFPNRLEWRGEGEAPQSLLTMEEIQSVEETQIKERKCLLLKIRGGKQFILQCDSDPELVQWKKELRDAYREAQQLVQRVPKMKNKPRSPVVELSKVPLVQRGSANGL
Chain of Integrin beta-1 (Homo sapiens) + Integrin alpha-4 (Homo sapiens) (P05556 whole entry, looked up): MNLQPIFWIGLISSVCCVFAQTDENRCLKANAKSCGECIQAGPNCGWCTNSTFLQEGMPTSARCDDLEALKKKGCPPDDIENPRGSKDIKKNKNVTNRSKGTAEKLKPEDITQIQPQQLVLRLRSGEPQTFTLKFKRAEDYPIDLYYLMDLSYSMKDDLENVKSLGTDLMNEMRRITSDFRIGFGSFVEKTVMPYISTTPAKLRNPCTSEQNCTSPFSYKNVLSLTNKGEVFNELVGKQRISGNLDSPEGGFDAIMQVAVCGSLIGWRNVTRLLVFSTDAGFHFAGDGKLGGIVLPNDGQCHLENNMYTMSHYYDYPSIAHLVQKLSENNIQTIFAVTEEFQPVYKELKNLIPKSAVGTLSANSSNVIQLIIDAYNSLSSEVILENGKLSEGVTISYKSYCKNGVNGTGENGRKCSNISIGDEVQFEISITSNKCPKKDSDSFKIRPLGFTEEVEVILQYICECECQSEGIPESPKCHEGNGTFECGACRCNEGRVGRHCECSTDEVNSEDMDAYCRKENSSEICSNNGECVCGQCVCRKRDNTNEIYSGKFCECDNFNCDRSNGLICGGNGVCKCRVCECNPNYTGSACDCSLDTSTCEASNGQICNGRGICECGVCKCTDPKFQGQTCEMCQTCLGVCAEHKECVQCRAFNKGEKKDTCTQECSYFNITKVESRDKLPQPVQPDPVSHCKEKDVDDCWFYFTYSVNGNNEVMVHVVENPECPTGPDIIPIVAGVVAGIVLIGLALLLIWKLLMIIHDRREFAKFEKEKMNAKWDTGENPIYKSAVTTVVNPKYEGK
Chain of Integrin beta-1 (Homo sapiens) + Integrin alpha-4 (Homo sapiens) (P13612 whole entry, looked up): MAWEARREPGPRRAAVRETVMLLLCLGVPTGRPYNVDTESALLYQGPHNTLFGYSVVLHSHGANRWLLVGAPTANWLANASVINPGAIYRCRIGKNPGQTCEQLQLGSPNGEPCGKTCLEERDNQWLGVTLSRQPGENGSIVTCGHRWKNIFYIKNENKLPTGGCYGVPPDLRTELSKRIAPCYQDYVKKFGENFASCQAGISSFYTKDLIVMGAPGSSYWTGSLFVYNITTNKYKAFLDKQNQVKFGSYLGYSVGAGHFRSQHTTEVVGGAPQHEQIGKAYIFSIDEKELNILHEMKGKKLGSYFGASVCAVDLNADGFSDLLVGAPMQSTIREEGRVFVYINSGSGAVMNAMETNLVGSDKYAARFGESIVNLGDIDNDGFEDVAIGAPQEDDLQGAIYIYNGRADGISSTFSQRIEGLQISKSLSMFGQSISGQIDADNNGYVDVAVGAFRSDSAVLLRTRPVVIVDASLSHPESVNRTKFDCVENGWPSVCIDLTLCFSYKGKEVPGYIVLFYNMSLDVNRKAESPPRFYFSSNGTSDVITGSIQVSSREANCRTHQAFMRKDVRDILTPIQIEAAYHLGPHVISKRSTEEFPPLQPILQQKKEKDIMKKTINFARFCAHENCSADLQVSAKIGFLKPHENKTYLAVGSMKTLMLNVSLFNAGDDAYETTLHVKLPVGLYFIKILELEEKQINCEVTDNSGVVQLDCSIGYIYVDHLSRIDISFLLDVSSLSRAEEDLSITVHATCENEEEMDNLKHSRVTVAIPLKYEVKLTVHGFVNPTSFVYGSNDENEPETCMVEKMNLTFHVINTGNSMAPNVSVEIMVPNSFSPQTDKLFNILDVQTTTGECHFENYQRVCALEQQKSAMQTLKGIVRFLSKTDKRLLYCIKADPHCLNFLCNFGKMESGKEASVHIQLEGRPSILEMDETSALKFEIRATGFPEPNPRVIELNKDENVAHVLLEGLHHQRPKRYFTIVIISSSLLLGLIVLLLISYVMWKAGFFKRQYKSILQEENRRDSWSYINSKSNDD
Chain of AP-2 complex subunit beta (Homo sapiens) (P63010 whole entry, looked up, the tested form may be a part, one chain of several): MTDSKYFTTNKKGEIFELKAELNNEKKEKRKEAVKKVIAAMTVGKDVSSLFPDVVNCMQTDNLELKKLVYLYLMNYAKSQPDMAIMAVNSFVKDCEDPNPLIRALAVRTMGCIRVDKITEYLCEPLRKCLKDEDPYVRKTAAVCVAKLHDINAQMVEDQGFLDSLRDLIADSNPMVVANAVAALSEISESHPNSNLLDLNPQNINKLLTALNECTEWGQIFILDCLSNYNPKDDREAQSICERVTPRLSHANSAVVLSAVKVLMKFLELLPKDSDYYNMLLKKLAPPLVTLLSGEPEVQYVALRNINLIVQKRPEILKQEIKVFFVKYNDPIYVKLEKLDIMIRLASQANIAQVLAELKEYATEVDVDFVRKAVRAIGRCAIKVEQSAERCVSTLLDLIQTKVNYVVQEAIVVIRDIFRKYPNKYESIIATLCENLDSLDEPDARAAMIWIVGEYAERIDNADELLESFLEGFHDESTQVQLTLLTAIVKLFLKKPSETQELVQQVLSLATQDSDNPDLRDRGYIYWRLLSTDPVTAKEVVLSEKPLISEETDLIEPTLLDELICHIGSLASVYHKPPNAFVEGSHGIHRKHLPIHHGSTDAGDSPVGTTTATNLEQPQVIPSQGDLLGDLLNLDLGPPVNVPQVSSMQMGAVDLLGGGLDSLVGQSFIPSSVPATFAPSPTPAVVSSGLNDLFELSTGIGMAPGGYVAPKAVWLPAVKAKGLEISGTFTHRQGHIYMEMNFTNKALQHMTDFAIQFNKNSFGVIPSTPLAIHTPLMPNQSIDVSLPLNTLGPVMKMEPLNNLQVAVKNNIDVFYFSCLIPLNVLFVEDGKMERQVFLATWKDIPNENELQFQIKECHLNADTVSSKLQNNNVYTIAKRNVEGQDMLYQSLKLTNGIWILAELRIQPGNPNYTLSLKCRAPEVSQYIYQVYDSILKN
Chain of Beta-2 adrenergic receptor (Homo sapiens) (P07550 whole entry, looked up): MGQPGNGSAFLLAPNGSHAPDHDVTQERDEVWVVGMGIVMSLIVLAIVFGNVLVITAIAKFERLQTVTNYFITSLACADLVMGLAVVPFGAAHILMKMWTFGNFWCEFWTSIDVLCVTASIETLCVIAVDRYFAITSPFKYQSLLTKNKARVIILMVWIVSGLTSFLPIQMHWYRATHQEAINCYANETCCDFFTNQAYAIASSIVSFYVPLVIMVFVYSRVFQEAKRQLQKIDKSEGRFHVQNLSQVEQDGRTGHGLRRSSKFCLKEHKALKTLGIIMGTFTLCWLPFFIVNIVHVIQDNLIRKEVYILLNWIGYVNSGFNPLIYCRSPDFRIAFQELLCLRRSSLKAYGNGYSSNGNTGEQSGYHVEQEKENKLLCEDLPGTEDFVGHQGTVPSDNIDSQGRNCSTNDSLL

SMILES | percent of DMSO control GFP [1] | GFP response vs DMSO [2] | percent response of DMSO control [3] | GFP response vs DMSO [4] | GFP response, % of DMSO [5] | double positive events [6] | vesicle binding response [6] | inhibition [7] | superoxide response (% of plate) [8] | aptamer binding inhibition [9] | response [10] | inhibition [11] | response [12] | binding (% of control) [13] | efflux inhibition (fraction of control) [14] | inhibition [15] | differentiation response [16]
CCCCOc1cc(C(=O)NCCN(CC)CC)c2ccccc2n1 | 94.8% (inactive) | 128% (inactive) | 106% (inactive) | 79.8% (inactive) | 92.8% (inactive) | 48.4% and 71.1% | 187% (inactive) and 185% (inactive) | 13.8% (inactive) and 14.2% (inactive) | 88.6% (inactive) and 105% (inactive) | -2% (inactive) and -3% (inactive) | -3.62% (inactive) | -5.17% (inactive) and -1.67% (inactive) | -31% (inactive) and -1.46% (inactive) | 145% (inactive) and 101% (inactive) | 0.03 (inactive) and 0.09 (inactive) | 11% (inactive) and 10% (inactive) | 7.87% (inactive) and 9.01% (inactive)
COC(=O)CN1C(=S)N(c2ccc(F)cc2)C(=O)C1CC(=O)Nc1ccccc1 (stereo not drawn) | 99.7% (inactive) | 101% (inactive) | 102% (inactive) | 120% (inactive) | 118% (inactive) | 57.4% | 189% (inactive) | 11.7% (inactive) | 103% (inactive) | 1% (inactive) | -25.4% (inactive) | 0.21% (inactive) | 0.96% (inactive) | 101% (inactive) | 0 (inactive) | -3% (inactive) | -10.9% (inactive)
CN(C)C(=O)CCCCCCCCC(=O)N(C)C | 90.6% (inactive) | 146% (active) | 107% (inactive) | 79.2% (inactive) | 93.3% (inactive) | 64.1% | 194% (inactive) | 7.43% (inactive) | 81.8% (inactive) | 5% (inactive) | 3.92% (inactive) | 12.9% (inactive) | -5.22% (inactive) | 101% (inactive) | 0.16 (inactive) | 6% (inactive) | 1.64% (inactive)
NC(N)=N/N=C/c1ccc(OS(=O)(=O)c2ccccc2)cc1 | 102% (inactive) | 101% (inactive) | 101% (inactive) | 90.4% (inactive) | 102% (inactive) | 61.3% | 141% (inactive) | 17.7% (inactive) | 93.2% (inactive) | -12% (inactive) | 13.2% (inactive) | -0.93% (inactive) | -4.93% (inactive) | 107% (inactive) | -0.03 (inactive) | 11% (inactive) | 4.2% (inactive)
CCNC1=C(Cl)C(=O)c2ccccc2C1=O | 104% (inactive) | 104% (inactive) | 91.8% (inactive) | 127% (inactive) | 113% (inactive) | 59.8% | 159% (inactive) | 21% (inactive) | 229% (inactive) | 3% (inactive) | -20% (inactive) | -22.4% (inactive) | 1.03% (inactive) | 104% (inactive) | -0.09 (inactive) | -12% (inactive) | 0.92% (inactive)
CC(C)c1ccc(/C=C/C(=O)O)cc1 | 96.3% (inactive) | 105% (inactive) | 81.5% (inactive) | 161% (active) | 83.4% (inactive) | 56.5% | 218% (inactive) | 7.76% (inactive) | 99.5% (inactive) | 3% (inactive) | 3.14% (inactive) | 3.59% (inactive) | 1.59% (inactive) | 94.5% (inactive) | -0.35 (inactive) | 4% (inactive) | -2.4% (inactive)
COc1cc(CC(=O)NCCc2ccc(S(N)(=O)=O)cc2)cc(OC)c1OC | 104% (inactive) | 103% (inactive) | 102% (inactive) | 114% (inactive) | 111% (inactive) | 66.9% | 177% (inactive) | 1.44% (inactive) | 95.2% (inactive) | -4% (inactive) | -8.65% (inactive) | -9.64% (inactive) | 0.1% (inactive) | 114% (inactive) | -0.04 (inactive) | 4% (inactive) | 0.92% (inactive)
CCOC(=O)C1=C(C)N[C@@]2(O)c3ccccc3C(=O)[C@@]12O | 102% (inactive) | 106% (inactive) | 106% (inactive) | 92.2% (inactive) | 98.5% (inactive) | 65.1% | 254% (inactive) | -7.25% (inactive) | 96.8% (inactive) | 1% (inactive) | -1.07% (inactive) | 12.9% (inactive) | 13% (inactive) | 99.3% (inactive) | -0.21 (inactive) | 6% (inactive) | -21.6% (inactive)
Cc1cc(=O)oc2c(CN(C)Cc3ccccc3)c(O)ccc12 | 100% (inactive) | 106% (inactive) | 105% (inactive) | 94.7% (inactive) | 96.2% (inactive) | 62.4% | 434% (inactive) | 12% (inactive) | 97.6% (inactive) | 3% (inactive) | 0.85% (inactive) | -2.59% (inactive) | 1.53% (inactive) | 97.4% (inactive) | 0.11 (inactive) | 10% (inactive) | 0.24% (inactive)
